Screen size: about 59,000 compounds; about 6,200 (11%) were called active. Another 9% or so got no clear call; they are omitted. Rule as the data show it: active = max dye-equivalent concentration above about 10 nM; inconclusive = mostly about 1.1 nM to 9.6 nM; inactive = weaker than that. Only a selection was taken, and actives are over-represented in it overall.

The nature of this experiment: qHTS Assay for Spectroscopic Profiling in 4-MU Spectral Region. To be noted: compound autofluorescence, 340/450 nm, 4-MU equivalents; stronger effect = higher value. Summed up:
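Intrinsic fluorescence at 340/450 nm (ex/em) was read after 15 min at room temperature in pH 8.0, 100 mM Tris. Each compound concentration expressed as 4-MU-equivalent concentration from a six-point 4-MU standard series on each plate.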
As for `C=C(C)Cn1c(SCC(=O)NCc2ccco2)nc2sc3c(c2c1=O)CCC3`, the max dye-equivalent concentration result is “inactive”. For `COc1ccc(CCNC(=O)CSc2nnc(-c3cccc(F)c3)o2)cc1OC`, the max dye-equivalent concentration result was “inactive”. To `COc1ccc(Cl)cc1NC(=O)c1oc(C)nc1C` belongs 15 nM (active). For the compound `CCOc1ccccc1N(CC(=O)NC1CCCCC1)C(=O)CCCC(=O)Nc1ccccn1`, the max dye-equivalent concentration result was “inactive”. Next, `CN1C(=O)c2ccc(NC(=O)C3CCCCC3)cc2C1=O`: 230 nM (active).

For the compound `CCCC(=O)Nc1ccc(Cl)c(NC(=O)c2ccc(Br)o2)c1`, the max dye-equivalent concentration result is “inactive”.

Turning to `CC(=O)c1cccc(NC(=O)N2CCCC2C(=O)NCCC(C)C)c1` (configuration not stated), the max dye-equivalent concentration result was “inactive”. Turning to `COC(=O)COc1ccc(S(=O)(=O)Nc2ccc(NC(C)=O)cc2)cc1`, the max dye-equivalent concentration entry was “inactive”.

In the case of `COC(=O)c1ccc(C2NC(=O)NC(C)=C2C(=O)N(C)C)cc1` (configuration not stated), the max dye-equivalent concentration entry was “inactive”. Next, `O=C1c2ccccc2C(=O)N1c1ccccc1S(=O)C(F)(F)F` (configuration not stated): “inactive”.

Take `CCOC(=O)c1[nH]c2ccccc2c1N=C(C)N(CC)CC`: the max dye-equivalent concentration result was “inactive”. Turning to `COC(=O)c1ccccc1NC(=O)CN(Cc1ccccc1)S(C)(=O)=O`, the max dye-equivalent concentration result was “inactive”. As to `O=C(N1CCOCC1)N1CCOCC1`, the max dye-equivalent concentration entry is “inactive”. Next, `CCCCNC(=O)CSc1nnc(-c2ccco2)n1C`: “inactive”; `COCCn1c(=O)c(-c2cccs2)nc2cncnc21`: 74 nM (active); `COc1cc(-c2noc(C3CCCN(S(=O)(=O)c4cccc(Cl)c4)C3)n2)cc(OC)c1OC` (configuration not stated): “inactive”. To `COc1ccc(CC(=O)Nc2ccc(-c3nnc(-c4ccc(C)cc4)o3)cc2)cc1` belongs “inactive”; to `Clc1ccc(Cc2nn3c(-c4ccncc4)nnc3s2)cc1`, “inactive”; to `COc1ccc(-c2nnc(SC(C)C#N)o2)cc1` (configuration not stated), “inactive”.

Regarding `O=C(NCc1ccco1)c1cnn2c(C(F)(F)F)cc(-c3ccco3)nc12`, the max dye-equivalent concentration was 260 nM (active). For `CCOc1ccc(NCCC(=O)c2ccc3c(c2)OCO3)cc1`, the max dye-equivalent concentration result was “inactive”. For `CCOC(=O)N1CCN(Cc2oc(CO)cc(=O)c2O)CC1`, the max dye-equivalent concentration result is “inactive”. With `Cc1ccnc(N2CCN(C(=O)CSc3nc4ccccc4nc3N3CCCCC3)CC2)c1`, the max dye-equivalent concentration is 29 nM (active). Next, `COc1ccc(CCN(Cc2cc3cccc(C)c3[nH]c2=O)C(=O)N2CCCC2)cc1OC`: “inactive”; `CCOC(=O)C1(Cc2ccc(O)cc2)NC(c2ccccc2F)C2C(=O)N(C)C(=O)C21` (configuration not stated): “inactive”. To `O=C(Cn1nnc(-c2ccccc2)n1)NCc1ccc2c(c1)OCO2` belongs “inactive”. Consider `COc1ccc(CNC(=O)C2CCN(S(=O)(=O)N3CCOCC3)CC2)cc1`, for which the max dye-equivalent concentration entry was “inactive”. As for `CCc1cc(Br)ccc1NC(=O)C1CCCO1` (configuration not stated), the max dye-equivalent concentration entry is “inactive”. For `Cc1ccc(C(=O)COc2cccc(NC(=O)c3ccco3)c2)cc1`, the max dye-equivalent concentration entry was “inactive”. Next, `O=C(c1ccccc1-c1ccccc1)N1CCOCC1`: “inactive”; `O=C(O)CN1C(=O)CC(Cc2ccccc2)C1=O` (configuration not stated): “inactive”; `CCOC(=O)c1cc(-c2ccc(Cl)s2)nc2c1c(C)nn2C`: 180 nM (active). For the compound `CCOc1ccc2c(c1)cc(CN(C(=O)CC)C1CCCCC1)c1nnnn12`, the max dye-equivalent concentration entry is “inactive”. Turning to `Cc1ccccc1-c1nc(N(C)Cc2ccco2)c2ccccc2n1`, the max dye-equivalent concentration result was “inactive”. Next, `COCCNC(=O)c1ccccc1-c1nc(-c2ccccc2Cl)no1`: “inactive”; `Cc1cccn2c(=O)c3cc(C#N)c(=O)n(CCCN4CCOCC4)c3nc12`: 8300 nM (active).

On to `Cc1ccccc1OCCC(=O)Nc1c(C)n(C)n(-c2ccccc2)c1=O`, for which the max dye-equivalent concentration result was “inactive”. To `Fc1ccccc1OCCSc1nc2ccccc2o1` belongs “inactive”; to `COCCNc1ccnc(-c2cccc(NS(C)(=O)=O)c2)n1`, “inactive”; to `Cn1c(SCC(=O)OC2CCCCC2)nnc1-c1ccc(S(=O)(=O)N2CCCC2)cc1`, “inactive”. With `COc1ccccc1-c1cc(C(=O)NCCCn2ccnc2)no1`, the max dye-equivalent concentration entry was “inactive”. Next, `Cc1cc(C)nc(-n2nc(C)cc2NC(=O)c2ccc(Br)o2)n1`: “inactive”; `Cc1ccc(C(=O)N(CN2CCCC2=O)c2ccc(F)cc2)cc1`: “inactive”.

Consider `CCOc1ccc2nc(N3CCCN(C(=O)Nc4ccccc4C)CC3)c(C#N)cc2c1`, for which the max dye-equivalent concentration is 16 nM (active). To `CCOC(=O)c1c(-n2cnnn2)sc(C)c1C` belongs “inactive”; to `CCn1c(COc2ccccc2)nnc1SCC(=O)Nc1ccc2c(c1)OCCO2`, “inactive”; to `CC(=O)c1ccc(-n2nnnc2SCC(=O)N2CCN(C(=O)c3ccco3)CC2)cc1`, “inactive”. On to `COc1cccc(-c2nnc(N(C)C(=O)c3ccno3)s2)c1`, for which the max dye-equivalent concentration is 34 nM (active). To `COc1ccc(OC)c(CNC(=O)C2CCCN(c3nc4ccccc4o3)C2)c1` (configuration not stated) belongs “inactive”. Next, `O=C(Cn1[nH]c(=O)c2ccccc2c1=O)Nc1cccc(-c2nnc3n2CCCCC3)c1`: “inactive”.

Turning to `COc1ccccc1CNc1ncnc2ccc(-c3c(C)noc3C)cc12`, the max dye-equivalent concentration result was “inactive”. `O=C(COc1ccc2oc3c(c2c1)CCCC3)Nc1ccccn1`: the max dye-equivalent concentration entry was “inactive”. `Cn1c(=O)c2c(nc(N3CCCCCC3)n2CC(O)COc2ccc(Cl)cc2)n(C)c1=O` (configuration not stated): the max dye-equivalent concentration is 38 nM (active). As for `C=CCn1c(N)c(C(=O)OCC(C)C)c2nc3ccccc3nc21`, the max dye-equivalent concentration is 3300 nM (active). As for `COc1ccc(CCN2C(=O)c3[nH]nc(-c4ccccc4O)c3C2c2ccc(C)cc2)cc1OC` (configuration not stated), the max dye-equivalent concentration is 110 nM (active). Next, `O=C(Nc1c[nH]c(=O)[nH]c1=O)Oc1ccccc1`: “inactive”. For `Cn1c(=O)c(-c2ccccc2)nc2cnc(N3CCNCC3)nc21`, the max dye-equivalent concentration was 270 nM (active).

Turning to `CCC(=O)Nc1ccc2c(c1)nc(CCN1CCN(C)CC1)n2C`, the max dye-equivalent concentration entry was “inactive”. To `CC(=O)Nc1nonc1-c1nc2ccccc2n1Cc1ccccn1` belongs “inactive”; to `CCCN(CCC)CCNC(=O)c1cc2c(C)nc3ccccc3c2o1`, 17 nM (active); to `O=C(c1cc(C(F)(F)F)cc(C(F)(F)F)c1)N1CCC2(CC1)CN(c1ccncc1)C2`, “inactive”.

Consider `CSc1nc(N)c(C#N)c(-c2ccccc2Cl)c1C#N`, for which the max dye-equivalent concentration entry was “inactive”.

Regarding `Cc1ccsc1C(=O)OCC(=O)c1cc2ccccc2o1`, the max dye-equivalent concentration result is “inactive”. `CS(=O)(=O)N(CC(=O)N1CCN(c2cccc(Cl)c2)CC1)c1ccccc1`: the max dye-equivalent concentration result is “inactive”. Consider `N#C/C(=C1\CCCN1)c1nc(-c2ccccc2)cs1`, for which the max dye-equivalent concentration result was “inactive”. In the case of `CC1(N2CCOCC2)CC2(O)C(=[N+]1[O-])CCc1nonc12` (configuration not stated), the max dye-equivalent concentration entry was “inactive”.

In the case of `COc1ccc(N2C(=O)CC(N3CCC(C(N)=O)CC3)C2=O)cc1` (configuration not stated), the max dye-equivalent concentration result is “inactive”. For the compound `Cc1ccc(C(=O)OCC(=O)NCc2ccc3c(c2)OCO3)s1`, the max dye-equivalent concentration result is “inactive”. Take `O=C1N=C(N2CCOCC2)CS1`: the max dye-equivalent concentration result is “inactive”. Regarding `COCCCNC(=O)C1CC(=O)N(c2ccc(C)cc2)C1` (configuration not stated), the max dye-equivalent concentration result was “inactive”. Consider `O=C(CSc1nc2ccccc2o1)N1CCN(c2ccccc2)CC1`, for which the max dye-equivalent concentration entry is “inactive”. Turning to `COc1cccc2cc(C(=O)N(C)C)c(=O)oc12`, the max dye-equivalent concentration result is “inactive”. To `COc1ccccc1CNc1ncncc1-c1cccnc1` belongs “inactive”; to `COCCNC(=O)CN(C(=O)CCC(=O)Nc1cc(C)on1)c1ccc(C)cc1C`, “inactive”. Next, `COC(=O)c1ccc(NC(=O)C(C)N2C(=O)c3ccccc3C2=O)cc1` (configuration not stated): “inactive”; `CC(C)OCCCNc1nc2c(c(=O)n(Cc3ccccc3F)c(=O)n2C)n1C`: “inactive”; `Cc1nnc(NC2=NCCCCC2)o1`: “inactive”.

As to `COc1ccccc1-c1nc(NCc2cccs2)c2ccccc2n1`, the max dye-equivalent concentration entry is “inactive”. Regarding `Cc1cc2c(cc1C)NC1=C(N2)O[C@H](c2c[nH]c3ccc(COc4ccccc4)cc23)C1=O`, the max dye-equivalent concentration entry was “inactive”.

For `COC(=O)Cc1cc(=O)n(-c2nc3ccccc3s2)[nH]1`, the max dye-equivalent concentration entry was “inactive”. For the compound `CCCN1C2=C(C(=O)CCC2)C(c2ccc(O)c(Br)c2)C2=C1CCCC2=O`, the max dye-equivalent concentration was 78 nM (active). For `COc1ccc(OC)c(C(=O)CSc2nnc(-c3cccs3)o2)c1`, the max dye-equivalent concentration is 150 nM (active).

Consider `Cc1cc(=O)n2c3c(cccc13)CCC2`, for which the max dye-equivalent concentration result is “inactive”. Next, `Cc1nc(NC(=O)C23CCC(C)(C(=O)O2)C3(C)C)sc1C` (configuration not stated): “inactive”. Regarding `COc1ccc(-c2cn3ccsc3n2)cc1`, the max dye-equivalent concentration entry is “inactive”. As for `CCOc1cccc(-c2nnc3sc(COc4ccc(OC)cc4)nn23)c1`, the max dye-equivalent concentration entry is “inactive”. Next, `CCCNS(=O)(=O)c1ccc(CCC(=O)NCc2cccnc2)cc1`: “inactive”. To `Cc1cccc(Cn2c(N3CCN(c4ccccc4)CC3)nc3c2c(=O)n(C)c(=O)n3C)c1` belongs “inactive”; to `COCCNc1nc(-n2nc(C)cc2C)nc2sc3c(c12)CCCC3`, 920 nM (active); to `Cc1ccc(NC(=O)Cn2nc(C)c3ccccc3c2=O)c(C)c1`, “inactive”. Turning to `COc1ccc(C2C(C(=O)Nc3ccccc3OC)=C(C)Nc3nnnn32)c(OC)c1` (configuration not stated), the max dye-equivalent concentration entry is “inactive”. Next, `Cc1nn(-c2ccccc2)c2c1C(=O)NC(=O)C(C)(C)C2`: “inactive”; `O=C(c1ccco1)N1CCN(C(=O)C2c3ccccc3Oc3ccccc32)CC1`: “inactive”; `N#Cc1cccc(-c2nc3cnc(N4CCNCC4)nc3n(C3CC3)c2=O)c1`: 300 nM (active). Next, `COc1ccc(CN2C(=O)CN=C2Nc2ccc(C)cc2C)cc1`: “inactive”; `Cc1ccc2[nH]c3c(c2c1)CN(C(=O)CN1CCN(c2ccccc2)CC1)CC3`: “inactive”. On to `O=c1c(-c2cccs2)nc2cnc(Oc3ccccc3)nc2n1-c1ccccc1`, for which the max dye-equivalent concentration is 18 nM (active).

As to `CCCOC(=O)C1=C(C)NC2=C(C(=O)C(C(=O)OC)C(C)C2)C1c1ccc(N(C)C)cc1` (configuration not stated), the max dye-equivalent concentration is 23 nM (active). To `O=C(CSc1nnc(-c2ccccc2)o1)N1CCOCC1` belongs “inactive”. Next, `O=C(CSc1nnc(-c2ccco2)n1Cc1ccccc1)NC(=O)NCc1ccco1`: “inactive”; `Cc1cc(C)nc(N2C(=O)CC(Cc3ccccc3)C2=O)n1` (configuration not stated): “inactive”. Consider `Cc1ccc2cc3cc(C(=O)N4CCCCCC4)oc3nc2c1`, for which the max dye-equivalent concentration is 12 nM (active). Take `O=S(=O)(c1cccs1)N1CCc2ccccc2C1`: the max dye-equivalent concentration result is “inactive”. To `C=CCNc1nnc(C)c2ccccc12` belongs “inactive”; to `COC(=O)C(C)N(C#N)c1nc(C)nc(C)n1` (configuration not stated), “inactive”. Take `CCc1cc(=O)oc2cc(C)cc(OC(C)C(=O)O)c12` (configuration not stated): the max dye-equivalent concentration was 82 nM (active). Next, `CCOC(=O)CSc1nnc(NC(=O)c2cccc(S(=O)(=O)N3CCCC3)c2)s1`: “inactive”; `O=c1cc(CSc2ccc(Cl)cc2)nc(N2CCOCC2)[nH]1`: “inactive”; `CC(C)c1ccc(N2CC(C(=O)Nc3nccs3)CC2=O)cc1` (configuration not stated): “inactive”. Next, `COc1ccc(-c2c3c(=O)n(C)c(=O)n(C)c3cn2-c2cccc(OC)c2)cc1`: 12 nM (active); `Cc1cc(C(F)(F)F)n2ncc(-c3ccccc3)c2n1`: 12 nM (active); `Cn1nnc(NC(=O)CSc2ncn[nH]2)n1`: “inactive”.

Values taken from PubChem BioAssay AID589 (National Center for Advancing Translational Sciences (NCATS), 2007).
